According to paper PMC5540273 (PLoS ONE, 2017):

Experiments:
Conditions in all cases: concentration: 1 μM, replicates: in singlicate; n = 1
MYLK = system: MYLK
MYO3A = system: MYO3A
MYO3B = system: MYO3B
NDR1 = system: T1, NDR1
T1 construct: gene STK38

NDR2 = system: NDR2
NEK10 = system: NEK10
NEK11 = system: NEK11
NEK1 = system: NEK1
NEK2 = system: NEK2
NEK3 = system: NEK3
NEK4 = system: NEK4
NEK5 = system: NEK5
NEK6 = system: NEK6
NEK7 = system: NEK7
NEK9 = system: NEK9
NIK = system: T2, NIK
T2 construct: gene MAP3K14

NIM1 = system: T3, NIM1
T3 construct: gene MGC42105

NLK = system: NLK
OSR1 = system: T4, OSR1
T4 construct: gene OXSR1

PAK1 = system: PAK1
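Further: KINOMEscan kinase panel screen.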

Structure (SMILES)	%Inh (MYLK)	%Inh (MYO3A)	%Inh (MYO3B)	%Inh (NDR1)	%Inh (NDR2)	%Inh (NEK10)	%Inh (NEK11)	%Inh (NEK1)	%Inh (NEK2)	%Inh (NEK3)	%Inh (NEK4)	%Inh (NEK5)	%Inh (NEK6)	%Inh (NEK7)	%Inh (NEK9)	%Inh (NIK)	%Inh (NIM1)	%Inh (NLK)	%Inh (OSR1)	%Inh (PAK1)
Nc1ncnc2c1ncn2-c1ccc(Cl)cc1 [AH2635]	0%	49%	0%	0%	31%	27%	0%	0%	0%	0%	0%	12%	0%	0%	0%	89%	27%	0%	0%	4%
CCn1c(-c2nonc2N)nc2ccccc21 [SB-693162/GW549034]	48%	0%	18%	37%	23%	12%	25%	0%	0%	0%	11%	18%	17%	12%	0%	24%	2%	0%	24%	0%
COc1cccc(C2=C(Nc3cccc(C(=O)O)c3)C(=O)NC2=O)c1 [SB-390770]	0%	0%	8%	0%	0%	40%	36%	0%	0%	0%	0%	14%	1%	0%	9%	0%	0%	8%	16%	0%
COc1cc2nccc(Nc3ccc(OCc4ccc(NC(C)=O)cc4)cc3)c2cc1OC.Cl [GW440135]	13%	20%	0%	0%	0%	12%	0%	0%	0%	0%	0%	0%	0%	100%	94.8%	16%	24%	10%	0%	0%
CC(C)(C)c1ccc(C(=O)Nc2cn3cc(-c4ccccc4)ccc3n2)cc1	23%	0%	0%	35%	0%	0%	0%	0%	0%	36%	0%	0%	0%	0%	0%	0%	19%	0%	0%	0%
Cc1cc(Nc2nc(-c3cccc(C)n3)nc3ccccc23)ccn1 [GW872411]	0%	0%	0%	31%	22%	6%	0%	0%	0%	14%	0%	6%	0%	0%	0%	16%	0%	0%	0%	0%
Fc1cccc(CSc2nnc(-c3ccc4c(c3)CCO4)o2)c1	2%	0%	0%	16%	22%	0%	0%	0%	1%	19%	20%	6%	10%	13%	12%	0%	0%	0%	3%	28%
COc1cc(OC)cc(-c2cc3cnc(N)nc3nc2NC(=O)NC(C)(C)C)c1	7%	0%	0%	0%	0%	0%	0%	0%	3%	33%	0%	0%	0%	1%	0%	1%	0%	0%	0%	0%
COc1ccc(CNC(=O)NC2CCN(c3ccnc(Nc4ccc(F)cc4)n3)C2)cc1 (stereo not drawn) [GSK1379706]	9%	42%	0%	28%	50%	25%	43%	17%	16%	13%	0%	35%	21%	0%	0%	26%	0%	37%	0%	0%
COc1cc2ncn(-c3cc(OCc4ccc(S(C)(=O)=O)cc4)c(C(N)=O)s3)c2cc1OC [GW869979]	46%	0%	0%	25%	4%	29%	14%	0%	0%	14%	14%	20%	1%	0%	0%	7%	45%	4%	25%	0%
Cc1cccc(-c2nc(Nc3ccc4c(cnn4C)c3)c3ccccc3n2)n1 [GW876731]	0%	0%	0%	17%	68%	0%	46%	0%	14%	0%	0%	49%	12%	2%	5%	11%	16%	25%	0%	6%
COc1cc2ncn(-c3cc(OCc4ccncc4)c(C(N)=O)s3)c2cc1OC [GSK336313]	44%	10%	0%	0%	0%	0%	0%	31%	10%	0%	0%	23%	0%	0%	15%	0%	0%	11%	31%	16%
COc1ccc(-c2coc3ccc(-c4nnc(SCc5cccc(C#N)c5)o4)cc23)cc1	6%	20%	49%	7%	0%	0%	0%	0%	5%	7%	3%	0%	16%	0%	0%	2%	5%	0%	0%	18%
Nc1nc(-c2ccccc2F)c(-c2ccnc3ccccc23)s1 [GW560459]	11%	20%	0%	16%	0%	3%	0%	7%	0%	1%	0%	0%	0%	8%	53%	17%	22%	27%	4%	18%
CCC(=O)c1c(-c2ccccc2)c2cc(Cl)ccc2c(=O)n1Cc1cc(S(C)(=O)=O)n(CCC(C)(C)O)n1	5%	0%	0%	2%	1%	0%	0%	0%	4%	0%	0%	17%	14%	1%	0%	0%	0%	0%	0%	20%
COc1ccc(-c2cc3c(C)nc(N)nc3n([C@H]3CC[C@H](O)CC3)c2=O)cn1	98.8%	0%	0%	0%	0%	0%	0%	0%	0%	16%	0%	0%	0%	0%	0%	2%	0%	13%	0%	7%
CCC(=O)c1c(-c2ccccc2)c2cc(Cl)ccc2c(=O)n1Cc1cc(S(C)(=O)=O)n(CC(F)F)n1	0%	0%	0%	3%	0%	5%	0%	0%	0%	22%	0%	0%	0%	0%	0%	0%	0%	0%	0%	0%
Nc1n[nH]c2ncc(-c3ccccc3)cc12 [SB-517081]	39%	20%	0%	27%	0%	24%	0%	0%	27%	21%	26%	9%	0%	0%	7%	0%	28%	13%	0%	7%
COc1ccc(-c2cc3c(C)nc(N)nc3n([C@H]3CC[C@H](OCCO)CC3)c2=O)cn1	0%	0%	25%	11%	0%	22%	0%	0%	0%	19%	0%	0%	22%	0%	0%	0%	21%	0%	0%	0%
COc1cccc(C2=C(N(C)c3ccccc3)C(=O)NC2=O)c1 [SB-334865]	1%	22%	0%	16%	0%	22%	0%	0%	0%	26%	0%	0%	0%	0%	0%	100%	21%	29%	0%	1%
Cn1c(=O)c(F)c(Nc2ccc(I)cc2F)c2c(=O)n(OC[C@H](O)CO)cnc21	22%	0%	28%	7%	3%	0%	0%	0%	14%	35%	0%	4%	30%	0%	0%	0%	0%	0%	0%	0%
